Lassa entry: qHTS for Inhibitors of binding or entry into cells for Lassa Virus | Lassa virus pseudotyped entry inhibition, cell-based qHTS | Potency, µM (titrated, usually from 49.2 µM), actives largely listed as inhibitors | 18,000 tested, 4.1% active | AID 720533, 2013
Marburg entry: qHTS for Inhibitors of binding or entry into cells for Marburg Virus; Potency, µM (doses to about 49.2 µM), usual class: inhibitors; AID 720532, 2013; 18,000 tested, 6.5% active; Marburg virus pseudotype entry/binding inhibition, cell-based
A number is an active result; ! = repeats disagree; [ ] = another dose, or the depositor's remark. Only some compounds are listed: those with a hit (about 8% of all), similar ones and a draw of the others. Calls follow the shape of the full dose curve; tested in HEK293 cells.

O=C1[C@H]2[C@@H]3[C@@H](O)[C@H](O)CC(=NOCc4ccccc4)[C@@H]3CC[C@H]2C(=O)N1Cc1ccc2c(c1)OCO2 was read as Lassa entry inactive[8.59 µM] and Marburg entry inactive[8.59 µM].
Cc1cc(C)cc(C(=O)OC2C[C@H]3CC[C@@H](C2)N3C)c1 (some centres not stated) was read as Lassa entry inconclusive and Marburg entry 11µM.
Screening COc1cc(NCCCC(C)N)c2ncccc2c1 (configuration not stated) returned Lassa entry 10µM and Marburg entry 8.9µM.
`C=CCOC(=O)N[C@H](C(C(=O)OC)=C(C)NCc1ccccc1)c1cccc(F)c1` gave Lassa entry inactive[8.59 µM] and Marburg entry inconclusive.
`COc1ccccc1-c1cc(NCc2cccnc2)ncn1` gave Lassa entry inactive and Marburg entry inactive.
Screening CC1(C)C(=O)NC2=C1C(=O)C(=O)c1ccccc12 returned Lassa entry 13µM and Marburg entry 4µM.
`CN1C2CCC1CC(OC(c1ccccc1)c1ccccc1N)C2` (configuration not stated) gave Lassa entry inactive and Marburg entry 18µM.
Screening CCCCCCC(=O)O[C@H]1CC[C@H]2[C@@H]3CCc4cc(O)ccc4[C@H]3CC[C@]12C returned Lassa entry 31.6µM and Marburg entry inactive.
For O[C@@](CCN1CCCCC1)(c1ccccc1)[C@@H]1C[C@H]2C=C[C@@H]1C2 the results were Lassa entry inactive and Marburg entry inconclusive.
COc1cccc(-c2nc3cc4c(cc3cc2CN(C(=O)c2cccs2)C2CC2)CCC4)c1OC was read as Lassa entry 12.6µM and Marburg entry inconclusive.
For COc1ccc(O[C@H]2C=C[C@@H](c3ccccc3)O[C@H]2COC(=O)CCC(C)=NOC[C@@H](O)COCc2ccco2)cc1 the results were Marburg entry inactive[8.59 µM].
`C[C@H]1C=CCC(=O)NCc2cccc(c2)CNC(=O)N[C@@H]1c1ccccc1` gave Lassa entry inactive[8.59 µM] and Marburg entry inconclusive.
Screening CN(C/C=C/c1ccccc1)Cc1cccc2ccccc12 returned Lassa entry inactive and Marburg entry inactive.
For COC(=O)C1=C(C)NC(C)=C(C(=O)OCC(C)=O)C1c1ccccc1[N+](=O)[O-] (configuration not stated) the results were Lassa entry inconclusive and Marburg entry inactive.
`CC(C)c1cc(/C=C(\C#N)C(=O)NCCCc2ccccc2)cc(C(C)C)c1O` gave Lassa entry 25.1µM and Marburg entry inconclusive.
Screening COP(=S)(OC)Oc1ccc([N+](=O)[O-])cc1 returned Lassa entry inconclusive and Marburg entry 11.2µM.
`Oc1ccc([C@@H]2CNCCc3c2cc(O)c(O)c3Cl)cc1` gave Lassa entry inactive and Marburg entry inactive.
Screening O=S(=O)(O)c1cc(N=C=S)ccc1/C=C/c1ccc(N=C=S)cc1S(=O)(=O)O returned Lassa entry inactive and Marburg entry inactive.
O=P(O)(O)O was read as Lassa entry 35µM and Marburg entry 6.3µM.
Screening CCn1c(-c2nonc2N)nc2c(C#CCN)ncc(OCCCN)c21 returned Lassa entry inactive and Marburg entry inconclusive.
`CC(=O)Nc1c2sscc-2n(C)c1=O` gave Lassa entry 10µM and Marburg entry 11µM.
For N#C/C(=C\c1ccc(O)c(O)c1)C(=O)NCCCNC(=O)/C(C#N)=C/c1ccc(O)c(O)c1 the results were Lassa entry inactive and Marburg entry inactive.
CSC[C@H]1CN(c2ccc(Br)cc2)C(=O)[C@H]1CC(=O)Nc1ccc(Br)cc1 was read as Lassa entry inactive and Marburg entry inactive.
`COC(=O)CC1=CO[C@@H](O)[C@@H]2C(CO)=CC[C@@H]12` gave Lassa entry inactive[8.59 µM] and Marburg entry inactive[8.59 µM].
For CC(O)c1cccc(-c2ccc(CN3C[C@]4(CO)OC(CO)C[C@H]4[S+]3(=O)[O-])cc2)c1 (some centres not stated) the results were Lassa entry inactive and Marburg entry inactive.
For COc1ccc(O[C@H]2C=C[C@@H](c3ccccc3)O[C@H]2CON=C(C)CCN2CCCCc3nc(C)c(C)cc32)cc1 the results were Lassa entry inactive[8.59 µM] and Marburg entry inactive[8.59 µM].
Screening C=CCN1[C@H](C)[C@@H](c2ccccc2)Oc2c(Cl)cccc2S1(=O)=O returned Lassa entry inactive and Marburg entry inactive.
COc1ccc2c(c1)C13CCCC[C@@H]1C(C2)N(C)CC3 (some centres not stated) was read as Lassa entry inactive and Marburg entry inconclusive.
C[C@]12C[C@@](C)(C=C1C=Cc1ccc(F)cc1)C(=O)C[C@H]2c1ccc(F)cc1 was read as Marburg entry inactive[8.59 µM].
`CN1C(=O)CC(=O)N(c2ccccc2)c2cc(Cl)ccc21` gave Lassa entry inactive and Marburg entry inactive.
For C[C@@](N)(C(=O)O)c1ccc(S(=O)(=O)O)cc1 the results were Lassa entry inactive and Marburg entry inactive.
Screening CN1C[C@H](C(=O)N[C@]2(C)O[C@@]3(O)[C@@H]4CCCN4C(=O)[C@H](Cc4ccccc4)N3C2=O)C=C2c3cccc4[nH]cc(c34)C[C@H]21 returned Lassa entry inactive and Marburg entry inactive.
Screening N[C@H](C(=O)O)c1ccc(O)c(C(=O)O)c1 returned Lassa entry inactive and Marburg entry inactive.
COCc1ccc(CN2CCOc3c(O)cc(-c4cc(C)c5ccc(F)cc5n4)cc3C2)o1 was read as Lassa entry inconclusive and Marburg entry inactive.
CCCCN(CC)CCOc1cccc2ccccc12 was read as Lassa entry inconclusive and Marburg entry 10µM.
Screening C=CCN1[C@@H](CC(C)C)COc2c(Cl)cccc2S1(=O)=O returned Lassa entry inactive and Marburg entry inactive.
For CCN1C(=NCCCOC(C)C)NC(c2ccccc2)C(C(=O)OC)=C1C (configuration not stated) the results were Lassa entry inactive[8.59 µM] and Marburg entry inactive[8.59 µM].
CN(C)CC/C=C1/c2ccccc2COc2ccc(CC(=O)O)cc21 was read as Lassa entry inactive and Marburg entry inactive.
Screening COc1cc(CCN)ccc1O returned Lassa entry inactive and Marburg entry inactive.
CCCCCCN1C[C@@H](O)[C@H](n2cc(C3CC3)nn2)C[C@H]1c1ccc(OC)cc1 was read as Lassa entry inactive and Marburg entry inactive.
Screening O=C1C=CC(=C(c2ccc(O)cc2)c2ccc(O)cc2)C=C1 returned Lassa entry 8.91µM and Marburg entry 12.6µM.
Screening CNC(=O)c1cncc(C=Cc2c(Cl)cccc2Cl)c1 returned Lassa entry inactive and Marburg entry inactive.
O=S(=O)(O)c1ccc(Nc2ncnc3c2ncn3[C@@H]2O[C@H](CO)[C@@H](O)[C@H]2O)cc1 was read as Lassa entry inactive and Marburg entry inactive.
CN(C)C(=O)C(CCN1CCC(O)(c2ccc(Cl)cc2)CC1)(c1ccccc1)c1ccccc1 was read as Lassa entry 25.1µM! and Marburg entry 6.31µM.
